A short description of experiment [1]: NCI Yeast Anticancer Drug Screen. Data for the rad50 strain (AID 155).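 Note: 0% = growth of vehicle-only cultures of the same strain.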 The conditions noted are these: S. cerevisiae rad50 strain growth inhibition; at 50.0 µM; stronger effect = higher value. Summed up: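 Inhibition values express reduced yeast growth in compound-treated cultures relative to vehicle-treated controls.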
Experiment [2] can be described thus: NCI Yeast Anticancer Drug Screen. Data for the mec2-1 strain (AID 157). The conditions noted are these: S. cerevisiae mec2-1 strain, at 50.0 µM, stronger effect = higher value. Summed up: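 Readout is yeast growth inhibition, normalised to vehicle-treated controls, in the mec2-1 strain exposed to compound.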
The nature of experiment [3]: NCI Yeast Anticancer Drug Screen. Data for the sgs1 mgt1 strain (AID 161).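 Note: 0% = growth of cultures given vehicle only.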 The conditions noted are these: S. cerevisiae sgs1 mgt1 strain, at 50.0 µM, stronger effect = higher value. Summed up: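 Percent growth inhibition was derived by comparing compound-exposed mutant yeast with vehicle-exposed cultures. The strain carries alterations in DNA damage repair.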
The nature of experiment [4]: NCI Yeast Anticancer Drug Screen. Data for the cln2 rad14 strain (AID 165).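 Note: 0% = growth equal to vehicle treated cultures.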 The conditions noted are these: S. cerevisiae cln2 rad14 strain, at 50.0 µM, stronger effect = higher value. Summed up: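 Relative to vehicle controls, growth inhibition of compound-treated cln2 rad14 yeast was recorded.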
Experiment [5] is described as follows: NCI Yeast Anticancer Drug Screen. Data for the bub3 strain (AID 167). The conditions noted are these: S. cerevisiae bub3 mutant strain, at 50.0 µM, stronger effect = higher value. In outline: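 Steps: expose the mutant yeast strain to compound; grow alongside vehicle-treated cultures; measure growth; express inhibition against the vehicle cultures.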
The nature of experiment [6]: NCI Yeast Anticancer Drug Screen. Data for the mlh1 rad18 strain (AID 175). The conditions noted are these: S. cerevisiae mlh1 rad18 strain growth inhibition; at 50.0 µM; stronger effect = higher value. Summed up:
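Test agents were incubated with a yeast strain of defined genotype (DNA damage repair defect). Inhibition of growth was derived by comparison with vehicle-exposed cultures.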

Values joined by “and” are separate entries in the source; they are usually repeats but may differ in a detail not shown here. Equal values may be shown once. The panel holds about 79,000 compounds, 15% with a hit somewhere; the sample as a whole holds those more often. Some structures have more than one record in an assay (separate samples or runs), and their calls can disagree. Active and inactive are the calls of the source. Cut-off read from the data, not from the text of the source: active = growth inhibition above about 70%; inactive = the rest.

For the compound `NC(=O)Nc1ccc(Cl)cc1`, the growth inhibition was -17.2% (inactive) and 22.5% (inactive) in experiment [1]; -11.8% (inactive) and -9.35% (inactive) in experiment [2]; -24.8% (inactive) and -5% (inactive) in experiment [3]; -17.9% (inactive) and -12.5% (inactive) in experiment [4]; -4.2% (inactive) and -17.1% (inactive) in experiment [5]; -10.9% (inactive) and 15.4% (inactive) in experiment [6].
With `Cc1nc2ccc(Br)cc2c(=O)n1-c1ccc(NC2OC(CO)C(O)C(O)C2O)cc1` (stereo not given), the growth inhibition was 49.9% (inactive) and -0.75% (inactive) in experiment [1]; 36.6% (inactive) and -23.4% (inactive) in experiment [2]; -33.1% (inactive) and 0.7% (inactive) in experiment [3]; -3.65% (inactive) and -35.2% (inactive) in experiment [4]; -49.1% (inactive) and -7.65% (inactive) in experiment [5]; -60.5% (inactive) and -10.8% (inactive) in experiment [6].
On to `O=C(O)C(Cc1ccccc1)Cc1ccccc1`, for which the growth inhibition in experiment [1] is -11.6% (inactive) and 20.8% (inactive); in experiment [2] it was 4.6% (inactive) and 3.1% (inactive); in experiment [3], -14.4% (inactive) and 9.8% (inactive); in experiment [4] it was -40.1% (inactive) and 29.2% (inactive); in experiment [5] it was -22.9% (inactive) and 43.5% (inactive); in experiment [6] it was 3.75% (inactive) and 35.2% (inactive).
Regarding `O=c1[nH]c(CCc2ccccc2)nc2ccccc12`, the growth inhibition in experiment [1] was -5.1% (inactive) and -47.5% (inactive); in experiment [2], 7.85% (inactive) and -42.1% (inactive); in experiment [3] it was -7.2% (inactive) and -23.5% (inactive); in experiment [4], -38% (inactive) and -11.1% (inactive); in experiment [5], -26.8% (inactive) and -31.9% (inactive); in experiment [6] it was -2.8% (inactive) and -4.05% (inactive).
As to `O=C(O)c1cc(N=Nc2ccc([N+](=O)[O-])cc2)ccc1O`, the growth inhibition is 51.1% (inactive) and 26.6% (inactive) in experiment [1]; -34% (inactive) and 8.2% (inactive) in experiment [2]; -13.7% (inactive) and 12.2% (inactive) in experiment [3]; 10.2% (inactive) and -34.8% (inactive) in experiment [4]; 9.75% (inactive) and 27.4% (inactive) in experiment [5]; 18.2% (inactive) and 49% (inactive) in experiment [6].
In the case of `CN(C)CC1COC2Cc3ccccc3C1O2` (stereo not given), the growth inhibition was -43.2% (inactive) and -0.75% (inactive) in experiment [1]; -22.1% (inactive) and -20.2% (inactive) in experiment [2]; -17.2% (inactive) and -1.65% (inactive) in experiment [3]; -46.1% (inactive) and 20.9% (inactive) in experiment [4]; -19.1% (inactive) and 21.5% (inactive) in experiment [5]; -29.3% (inactive) and 1.95% (inactive) in experiment [6].
`CCOC(=O)C(NC(C)=O)C(C)=O` (stereo not given): the growth inhibition in experiment [1] is 32.5% (inactive) and 10.9% (inactive); in experiment [2], -7% (inactive) and -5.65% (inactive); in experiment [3], 13.1% (inactive) and 8.85% (inactive); in experiment [4], -4.15% (inactive) and -11.7% (inactive); in experiment [5], 1.55% (inactive) and -3.15% (inactive); in experiment [6], -5.85% (inactive) and 11.9% (inactive).
Consider `C=CCN(CC=C)c1nc2ccccc2c(=O)[nH]1`, for which the growth inhibition in experiment [1] is 39.6% (inactive) and -6.7% (inactive); in experiment [2], 24.2% (inactive) and -3.7% (inactive); in experiment [3], 22.5% (inactive) and -3.8% (inactive); in experiment [4], 7.9% (inactive) and -60.1% (inactive); in experiment [5], -2.25% (inactive) and -12.4% (inactive); in experiment [6], 17.2% (inactive) and 0.45% (inactive).
For the compound `CCCCCCCCCCCC(=O)Nc1ccccc1`, the growth inhibition is -22.6% (inactive) and -29.2% (inactive) in experiment [1]; -4.05% (inactive) and -16.9% (inactive) in experiment [2]; 1.2% (inactive) and -18.3% (inactive) in experiment [3]; -31.7% (inactive) and -71% (inactive) in experiment [4]; 24.8% (inactive) and -9.7% (inactive) in experiment [5]; 14.4% (inactive) and -31.1% (inactive) in experiment [6].
Regarding `NC(N)=S`, the growth inhibition in experiment [1] was -10.2% (inactive) and 7% (inactive); in experiment [2] it was -2.4% (inactive) and -11.8% (inactive); in experiment [3], -6.1% (inactive) and 9% (inactive); in experiment [4] it was 32.8% (inactive) and 1.9% (inactive); in experiment [5] it was 3.75% (inactive) and 3.8% (inactive); in experiment [6] it was 0.35% (inactive) and -9.45% (inactive).
`CC(CC(N)C(=O)O)C(=O)O` (stereo not given): the growth inhibition is -0.4% (inactive) and -5.1% (inactive) in experiment [1]; -4.75% (inactive) and -22.6% (inactive) in experiment [2]; -1.95% (inactive) and -49.1% (inactive) in experiment [3]; 0.25% (inactive) and -68.8% (inactive) in experiment [4]; 0.9% (inactive) and -26.1% (inactive) in experiment [5]; -1.85% (inactive) and -17.2% (inactive) in experiment [6].
On to `COc1cc(C=O)ccc1O`, for which the growth inhibition in experiment [1] was 0.2% (inactive) and 12.1% (inactive); in experiment [2] it was -0.35% (inactive) and 2.65% (inactive); in experiment [3], -5.95% (inactive) and 15.9% (inactive); in experiment [4], 4.45% (inactive) and 6.3% (inactive); in experiment [5] it was -1.9% (inactive) and 13.4% (inactive); in experiment [6], 7.75% (inactive) and 14.2% (inactive).
In the case of `Clc1ccc(/C=N/N=C/c2ccc(Cl)cc2)cc1`, the growth inhibition in experiment [1] is -52.5% (inactive) and -17.1% (inactive); in experiment [2] it was -28.9% (inactive) and -16% (inactive); in experiment [3], -42.2% (inactive) and -19.6% (inactive); in experiment [4] it was -23% (inactive) and -20.1% (inactive); in experiment [5], -33.3% (inactive) and 6.3% (inactive); in experiment [6], -33.5% (inactive) and -18.1% (inactive).
With `CC(=O)Nc1cccc2c1C(=O)OC2=O`, the growth inhibition in experiment [1] was 8.65% (inactive) and 1.9% (inactive); in experiment [2], -3.9% (inactive) and -0.15% (inactive); in experiment [3] it was 5.05% (inactive) and -16.7% (inactive); in experiment [4], -6.3% (inactive) and -20.6% (inactive); in experiment [5] it was -1.9% (inactive) and -0.8% (inactive); in experiment [6], -8.1% (inactive) and -4.7% (inactive).
With `Nc1nc(N)c(Br)c(=O)[nH]1`, the growth inhibition in experiment [1] is -11.3% (inactive) and 9% (inactive); in experiment [2], -36.4% (inactive) and -24.6% (inactive); in experiment [3] it was -11.3% (inactive) and -38.1% (inactive); in experiment [4] it was 12.2% (inactive) and -83.6% (inactive); in experiment [5], -10.9% (inactive) and -13.3% (inactive); in experiment [6], -6.75% (inactive) and -21.4% (inactive).
Turning to `O=C(O)CSc1nc2ccccc2s1`, the growth inhibition is -8.8% (inactive) and -6.9% (inactive) in experiment [1]; 1.7% (inactive) and -9.8% (inactive) in experiment [2]; -0.85% (inactive) and -11.6% (inactive) in experiment [3]; -28.8% (inactive) and -12% (inactive) in experiment [4]; 9.45% (inactive) and -33.6% (inactive) in experiment [5]; -12.7% (inactive) and -48% (inactive) in experiment [6].
`CC(=O)OCC1OC(n2c(N)c(C#N)c(C)c(C#N)c2=S)C(OC(C)=O)C(OC(C)=O)C1OC(C)=O` (stereo not given): the growth inhibition in experiment [1] is -25.4% (inactive) and -28% (inactive); in experiment [2], -13% (inactive) and -5.75% (inactive); in experiment [3], -7.1% (inactive) and -10.7% (inactive); in experiment [4] it was -30.7% (inactive) and -44.5% (inactive); in experiment [5], 3.55% (inactive) and -1.5% (inactive); in experiment [6] it was -1.85% (inactive) and -27.7% (inactive).
Consider `CC(=O)NC(C(=O)O)=C(C)C`, for which the growth inhibition in experiment [1] was -9.2% (inactive) and 18% (inactive); in experiment [2], -7.55% (inactive) and -6.25% (inactive); in experiment [3] it was -1.45% (inactive) and 13.9% (inactive); in experiment [4], -16.9% (inactive) and 16.8% (inactive); in experiment [5] it was 7.95% (inactive) and 2.25% (inactive); in experiment [6] it was -5.2% (inactive) and 27.9% (inactive).
`O=C(Oc1ccc(Br)cc1)c1ccccc1`: the growth inhibition is 0.75% (inactive) and 5.6% (inactive) in experiment [1]; -12.8% (inactive) and -7.05% (inactive) in experiment [2]; -4.35% (inactive) and -0.05% (inactive) in experiment [3]; -13.9% (inactive) and -27.1% (inactive) in experiment [4]; 30.9% (inactive) and 13.7% (inactive) in experiment [5]; -6.1% (inactive) and 29.4% (inactive) in experiment [6].
For `CCOC1(C)OC2OC(COC(c3ccccc3)(c3ccccc3)c3ccccc3)C(O)C(O)C2O1` (stereo not given), the growth inhibition in experiment [1] is 63% (inactive) and 48.6% (inactive); in experiment [2] it was 28.9% (inactive) and 6.85% (inactive); in experiment [3] it was 95.2% (active) and 54.7% (inactive); in experiment [4] it was 24.9% (inactive) and 28.4% (inactive); in experiment [5], 76.2% (active) and 27.6% (inactive); in experiment [6], 50.9% (inactive) and 50% (inactive).

Values taken from PubChem BioAssay (NCI).
